Test results from PubChem BioAssay.
Values without a mark were called inactive. For some of these results: Measured potencies and affinities stand elsewhere. Some of the results follow. Active and inactive are the calls of the source.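 How the source made its calls, unless noted: active means fluorescence ratio rise of at least 3 SD above the vehicle-control mean, seen in both replicates; inactive means the rest.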

Assays:
[1] = target: Inward rectifier potassium channel 2 (Mus musculus) (UniProt P35561); assay: mouse Kir2.1 channel blockers, retest, confirmation, cell-based, FluxOR thallium flux, duplicate (AID 2032;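 active means Primary-screen hit whose thallium flux fell at least 3 control SD below untreated wells in both duplicates, with normal baseline fluorescence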); details: Kir2.1-expressing cells, FluxOR thallium flux fluorescence, at 10 µM; hits give low values
Inward rectifier potassium channel 2 (Mus musculus), sequence (P35561 whole entry, looked up): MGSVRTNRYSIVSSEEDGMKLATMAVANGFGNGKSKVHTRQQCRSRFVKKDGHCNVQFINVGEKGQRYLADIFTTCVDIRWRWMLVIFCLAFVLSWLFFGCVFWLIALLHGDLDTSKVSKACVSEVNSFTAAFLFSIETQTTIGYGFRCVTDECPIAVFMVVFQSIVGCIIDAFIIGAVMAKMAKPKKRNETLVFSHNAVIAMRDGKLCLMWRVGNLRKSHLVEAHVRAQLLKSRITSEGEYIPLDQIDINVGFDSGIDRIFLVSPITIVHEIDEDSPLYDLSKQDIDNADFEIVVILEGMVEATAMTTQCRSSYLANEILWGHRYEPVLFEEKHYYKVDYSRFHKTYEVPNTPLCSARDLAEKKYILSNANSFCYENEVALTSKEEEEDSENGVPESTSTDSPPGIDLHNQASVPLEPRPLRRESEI

[2] = nonspecific thallium flux effects in parental HEK293 cells, confirmation, counter-screen for Kir2.1 inhibitor project, cell-based, FluxOR thallium flux, duplicate, single concentration (AID 2105;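 active means dye signal at least 3 control SD above or below untreated wells in both duplicates, raw fluorescence within 3, either direction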;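 on FluxOR signal as % of negative control (100 = no effect): percent is based on the flux ratio of peak minus minimum fluorescence over baseline F0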); details: FluxOR thallium flux fluorescence, at 10 µM; 0% = unstimulated blank wells
[3] = nonspecific thallium flux increase in parental CHO-K1, confirmation, counter-screen for KCNQ2 potentiator project, cell-based, FluxOR thallium flux, duplicate (AID 2282;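 active means signal rise of at least 3 SD above the untreated control mean, in both duplicate wells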;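 further: counter screen of KCNQ2 potentiator hits so any rise reflects channel-independent effects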); details: parental CHO-K1 cells, FluxOR thallium flux fluorescence; at 10 µM; hits give high values; zero = vehicle mean+3SD, 100% = vehicle-minus-blank window
[4] = target: Potassium voltage-gated channel subfamily KQT member 1 (Homo sapiens) (UniProt P51787); assay: human KCNQ1 channel potentiation off-target, confirmation, selectivity assay for KCNQ2 potentiator project, cell-based, CHO, FluxOR thallium flux (AID 2283;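 active means fluorescence ratio rise of at least 3 SD of vehicle wells above their mean, in both replicate wells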;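 further: 0% = vehicle mean plus 3 SD and 100% = vehicle minus unstimulated blank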); details: CHO KCNQ1 stable, FluxOR thallium flux fluorescence; at 10 µM; hits give high values; beyond 3SD, as % of vehicle-control signal
Potassium voltage-gated channel subfamily KQT member 1 (Homo sapiens), sequence (P51787 whole entry, looked up): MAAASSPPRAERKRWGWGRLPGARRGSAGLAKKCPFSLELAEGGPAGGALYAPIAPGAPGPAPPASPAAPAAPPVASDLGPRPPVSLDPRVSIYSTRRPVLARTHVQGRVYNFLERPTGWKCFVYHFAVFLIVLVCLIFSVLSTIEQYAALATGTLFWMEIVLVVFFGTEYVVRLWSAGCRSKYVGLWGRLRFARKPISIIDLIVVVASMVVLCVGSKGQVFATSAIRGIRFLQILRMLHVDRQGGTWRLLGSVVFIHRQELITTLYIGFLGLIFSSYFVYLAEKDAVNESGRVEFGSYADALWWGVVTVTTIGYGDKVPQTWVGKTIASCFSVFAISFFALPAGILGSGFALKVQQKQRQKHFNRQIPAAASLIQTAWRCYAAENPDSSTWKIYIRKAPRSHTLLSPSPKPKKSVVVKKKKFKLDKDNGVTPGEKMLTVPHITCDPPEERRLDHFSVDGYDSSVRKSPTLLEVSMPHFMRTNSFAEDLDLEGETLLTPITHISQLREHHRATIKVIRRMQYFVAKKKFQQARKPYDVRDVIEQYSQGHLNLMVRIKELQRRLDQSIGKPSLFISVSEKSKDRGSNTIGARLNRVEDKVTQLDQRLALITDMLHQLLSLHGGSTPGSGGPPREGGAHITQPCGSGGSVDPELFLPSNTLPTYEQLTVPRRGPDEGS

[5] = target: Potassium voltage-gated channel subfamily KQT member 2 (Rattus norvegicus) (UniProt O88943); assay: rat KCNQ2 channel potentiators, confirmation, cell-based, CHO, FluxOR thallium flux, duplicate (AID 2287;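 active means fluorescence ratio rising 3 SD or more over the vehicle control mean in both replicates, plus primary screen hit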;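 further: peak minus minimum thallium fluorescence divided by baseline after K/Tl stimulus; 0% = vehicle mean plus 3 SD and 100% = vehicle minus unstimulated blank difference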); details: CHO-KCNQ2 cells, FluxOR thallium flux fluorescence; at 10 µM; hits give high values
[6] = target: Inward rectifier potassium channel 2 (Mus musculus) (UniProt P35561); assay: PubChem AID 2345; details: HEK293 Kir2.1, FluxOR thallium flux fluorescence; at 10 µM; hits give high values;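 further: 0% = vehicle mean plus 3 SD and 100% = vehicle minus no-stimulus blank window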
[7] = target: Potassium voltage-gated channel subfamily KQT member 2 (Rattus norvegicus) (UniProt O88943); assay: potentiators of retigabine-insensitive KCNQ2 W236L, mechanism study for KCNQ2 potentiator project, cell-based, rat KCNQ2 W236L, CHO, automated patch clamp (AID 2558;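 active means current increase at least 3 SD of the untreated controls above them in both duplicate recordings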); details: at 25 µM; outcome: automated patch clamp current
[8] = thallium flux activation in parental CHO cells, counter-screen for KCNQ1 potentiator project (AID 493006;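 active means duplicate-averaged activation above buffer control mean plus 5 SD of those controls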;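 further: fluorescence ratio of max minus min over baseline after K+ and Tl+ depolarization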); details: parental CHO-K1 cells, FluxOR thallium flux, at 10 µM; hits give high values
[9] = target: Potassium voltage-gated channel subfamily KQT member 1 (Homo sapiens) (UniProt P51787); assay: KCNQ1 potassium channel potentiators, confirmation, FluxOR thallium flux, CHO cells, duplicates (AID 493007;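 active means potentiation averaged over duplicate wells exceeding buffer-only control mean by more than 3 SD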;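 further: 0% = buffer-only wells and 100% = R-L3 activator control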); details: KCNQ1 cell line, FluxOR thallium flux fluorescence, at 10 µM; hits give high values, % of reference activator effect, buffer zero
[10] = target: Potassium voltage-gated channel subfamily KQT member 2 (Rattus norvegicus) (UniProt O88943); assay: rat KCNQ2 channel potentiation, selectivity assay for KCNQ1 potentiator project, KCNQ2-CHO-K1 cells (AID 493009;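 active means mean duplicate potentiation above the buffer control mean plus 5 SD of buffer wells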;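 further: assay conditions were tuned for KCNQ1 rather than KCNQ2 modulators; signal is max minus min fluorescence divided by baseline after thallium stimulus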); details: FluxOR thallium flux fluorescence, at 10 µM; hits give high values, scaled: buffer 0, activator control 100
[11] = target: Potassium voltage-gated channel subfamily KQT member 1 (Homo sapiens) (UniProt P51787); assay: KCNQ1 channel current potentiators, confirmation, orthogonal assay for KCNQ1 potentiator project, IonWorks patch clamp, KCNQ1-CHO cells (AID 493184;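 active means current rise at least 3 SD above the untreated control mean in each of two repeat wells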;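 on current potentiation: percent change of the same well's current before compound addition so 0% = no change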); details: automated patch clamp current, at 10 µM; hits give high values
[12] = system: TRPC4 beta (transient receptor potential cation channel C4), mouse; assay: activators of mouse TRPC4 channel, confirmation, cell-based, Fluo4 calcium, HEK293 TRPC4beta/mu-opioid, duplicates, 10 µM (AID 2426;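 active means fluorescence ratio normalized to control raised more than 50% in primary screen plus both repeat runs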); details: Fluo4 calcium fluorescence, at 10 µM; hits give high values
[13] = system: transient receptor potential cation channel C4 beta (TRPC4), mouse; assay: activators of mouse TRPC4 channel, confirmation, cell-based, second round, Fluo4, HEK293 TRPC4beta/mu-opioid, 1 µM (AID 2461;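 active means primary screen active and over 50% activation in each of two duplicate runs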); details: Fluo4 calcium fluorescence, at 1 µM; hits give high values
[14] = system: TRPC4 (transient receptor potential cation channel C4 beta), mouse; assay: positive allosteric modulators of mouse TRPC4, confirmation, cell-based, second round, Fluo-4, HEK293 TRPC4beta/mu-opioid, 1 µM (AID 2554;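 active means primary screen hit whose fluorescence ratio, in both repeats, exceeds the weak agonist control mean by 3 SD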); details: DAMGO EC20, Fluo-4 calcium flux, at 1 µM; hits give high values
[15] = system: TRPC4 beta (transient receptor potential cation channel C4), mouse; assay: positive allosteric modulators of mouse TRPC4, confirmation, cell-based, Fluo-4, HEK293 TRPC4beta/mu-opioid (AID 2555;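 active means primary screen hit whose calcium fluorescence ratio, in both repeats, exceeds the weak agonist control mean by 3 SD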); details: DAMGO EC20, Fluo-4 calcium flux, at 10 µM; hits give high values
[16] = target: Short transient receptor potential channel 4 (Mus musculus) (UniProt Q9QUQ5); assay: inhibitors of mouse TRPC4 channel, confirmation, cell-based, Fluo4, HEK293 TRPC4beta/mu-opioid (AID 2636;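 active means calcium signal cut by more than 3 SD below the full-agonist control yet still positive, in both repeats and the earlier primary screen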); details: DAMGO, Fluo4 calcium flux, at 10 µM; hits give high values
Short transient receptor potential channel 4 (Mus musculus), sequence (Q9QUQ5 whole entry, looked up): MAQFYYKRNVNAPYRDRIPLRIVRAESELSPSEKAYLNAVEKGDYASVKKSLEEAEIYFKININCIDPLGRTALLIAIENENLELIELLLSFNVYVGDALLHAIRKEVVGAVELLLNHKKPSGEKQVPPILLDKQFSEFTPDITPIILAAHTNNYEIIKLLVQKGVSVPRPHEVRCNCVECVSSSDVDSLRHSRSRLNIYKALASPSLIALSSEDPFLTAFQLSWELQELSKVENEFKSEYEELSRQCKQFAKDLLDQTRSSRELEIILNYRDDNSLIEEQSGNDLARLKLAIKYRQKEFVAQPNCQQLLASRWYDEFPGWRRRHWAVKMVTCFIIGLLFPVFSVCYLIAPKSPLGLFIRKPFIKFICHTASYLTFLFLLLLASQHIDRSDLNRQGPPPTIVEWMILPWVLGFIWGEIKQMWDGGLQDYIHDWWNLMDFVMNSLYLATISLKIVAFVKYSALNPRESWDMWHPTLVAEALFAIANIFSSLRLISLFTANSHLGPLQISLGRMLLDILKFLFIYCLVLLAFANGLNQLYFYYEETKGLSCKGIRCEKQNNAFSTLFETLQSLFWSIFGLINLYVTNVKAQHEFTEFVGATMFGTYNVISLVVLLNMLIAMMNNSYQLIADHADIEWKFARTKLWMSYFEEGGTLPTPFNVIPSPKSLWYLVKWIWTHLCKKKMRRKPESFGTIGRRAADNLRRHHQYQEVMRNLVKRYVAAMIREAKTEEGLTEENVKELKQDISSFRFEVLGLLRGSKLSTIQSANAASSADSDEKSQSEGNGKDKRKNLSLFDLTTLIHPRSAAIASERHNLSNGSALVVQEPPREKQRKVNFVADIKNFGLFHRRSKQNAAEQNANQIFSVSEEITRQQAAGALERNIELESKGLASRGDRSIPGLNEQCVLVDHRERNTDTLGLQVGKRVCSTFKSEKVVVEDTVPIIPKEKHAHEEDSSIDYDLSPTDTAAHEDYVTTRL

[17] = target: Short transient receptor potential channel 4 (Mus musculus) (UniProt Q9QUQ5); assay: inhibitors of mouse TRPC4 channel, confirmation, cell-based, second round, Fluo4, HEK293 TRPC4beta/mu-opioid, 1 µM (AID 2637;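 active means calcium signal ratio cut to more than 3 SD under the fully stimulated control mean yet still positive, in both repeats and the primary screen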); details: Fluo4 calcium flux, DAMGO, at 1 µM; hits give high values
[18] = target: Short transient receptor potential channel 4 (Mus musculus) (UniProt Q9QUQ5); assay: mouse TRPC4 channel activators, dose response, cell-based, HEK293 TRPC4/mu-opioid, Fluo-4 calcium (AID 434937;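 active means primary screen activator hit with a dose response curve and TRPC4 channel activation at any tested dose; inactive means no activation, no dose response, or not a primary hit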)
[19] = target: Short transient receptor potential channel 4 (Mus musculus) (UniProt Q9QUQ5); assay: TRPC4 positive allosteric modulators, dose response, cell-based, HEK293 TRPC4/mu-opioid, Fluo-4 calcium, EC20 DAMGO (AID 434941;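 active means earlier screen potentiator hit that boosts the TRPC4 ion channel at some dose, with a dose response; inactive means no potentiation, no dose response, or not a prior hit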;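 further: calcium entry triggered by an EC20 dose of DAMGO at the co-expressed mu-opioid receptor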)
[20] = target: Short transient receptor potential channel 4 (Mus musculus) (UniProt Q9QUQ5); assay: mouse TRPC4 channel inhibitors, dose response, cell-based, HEK293 TRPC4/mu-opioid, Fluo-4 calcium (AID 434942;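 active means primary screen inhibitor hit that blocks the TRPC4 channel at some tested dose, yielding a dose curve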)
[21] = target: Short transient receptor potential channel 6 (Mus musculus) (UniProt Q61143); assay: inhibition of mouse TRPC6 channel, confirmation, selectivity assay for TRPC4 inhibitor project, cell-based, HEK293, membrane potential dye, duplicate (AID 434948;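 active means active in primary screen and both duplicates, each dropping signal beyond three positive-control SD with fluorescence still positive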); details: HEK293 TRPC6, membrane potential dye fluorescence, at 10 µM, stimulated with maximal-effect acetylcholine; hits give high values
Short transient receptor potential channel 6 (Mus musculus), sequence (Q61143 whole entry, looked up): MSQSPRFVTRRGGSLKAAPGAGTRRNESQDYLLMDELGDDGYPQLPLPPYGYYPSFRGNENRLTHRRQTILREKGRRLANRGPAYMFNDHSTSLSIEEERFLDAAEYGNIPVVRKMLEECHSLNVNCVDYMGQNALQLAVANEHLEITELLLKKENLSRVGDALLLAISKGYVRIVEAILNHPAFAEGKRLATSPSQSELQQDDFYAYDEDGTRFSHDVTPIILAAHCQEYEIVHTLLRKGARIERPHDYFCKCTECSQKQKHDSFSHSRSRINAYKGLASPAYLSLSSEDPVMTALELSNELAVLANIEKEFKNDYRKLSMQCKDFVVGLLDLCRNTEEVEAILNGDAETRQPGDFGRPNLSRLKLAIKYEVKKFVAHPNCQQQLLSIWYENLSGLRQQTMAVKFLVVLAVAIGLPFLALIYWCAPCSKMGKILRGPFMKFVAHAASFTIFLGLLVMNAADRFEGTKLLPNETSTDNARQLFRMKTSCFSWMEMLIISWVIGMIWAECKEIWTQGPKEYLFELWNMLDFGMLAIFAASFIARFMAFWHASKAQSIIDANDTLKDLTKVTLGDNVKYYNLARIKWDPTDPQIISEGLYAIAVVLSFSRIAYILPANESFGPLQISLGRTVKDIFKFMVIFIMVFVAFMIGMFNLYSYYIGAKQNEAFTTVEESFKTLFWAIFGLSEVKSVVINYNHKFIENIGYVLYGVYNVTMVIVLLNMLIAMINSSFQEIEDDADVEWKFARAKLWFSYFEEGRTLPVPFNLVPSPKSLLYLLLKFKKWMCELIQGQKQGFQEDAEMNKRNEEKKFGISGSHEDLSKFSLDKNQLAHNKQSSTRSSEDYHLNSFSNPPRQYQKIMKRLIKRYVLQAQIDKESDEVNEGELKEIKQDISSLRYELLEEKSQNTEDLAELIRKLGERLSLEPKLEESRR

[22] = target: Short transient receptor potential channel 6 (Mus musculus) (UniProt Q61143); assay: activation of mouse TRPC6 channel, confirmation, selectivity assay for TRPC4 activator project, cell-based, HEK293, membrane potential dye, duplicate (AID 434950;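 active means membrane potential signal rise above negative control mean plus 3 SD in both duplicates, also active in the earlier TRPC4 screen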); details: HEK293 TRPC6, membrane potential fluorescence, at 10 µM; hits give high values
[23] = target: Short transient receptor potential channel 6 (Mus musculus) (UniProt Q61143); assay: TRPC6 potentiation by TRPC4 potentiator hits, confirmation, selectivity assay for TRPC4 potentiator project, HEK293 cells, membrane potential dye, duplicate (AID 434952;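 active means compound raising the membrane signal above positive-control mean plus 3 SD in both repeats, and a primary screen hit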); details: HEK293 TRPC6, membrane potential dye fluorescence, at 10 µM, maximal acetylcholine added after compound; hits give high values
[24] = target: Short transient receptor potential channel 4 (Mus musculus) (UniProt Q9QUQ5); assay: calcium flux activators in TRPC4/5HT1a cells, counter-screen for TRPC4 activator project, cell-based, second counter screen, HEK293 TRPC4/5HT1a, Fluo-4 (AID 434977;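 active means calcium signal rise above buffer-control mean plus 5 SD in both duplicates, and also a hit in the primary screen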); details: Fluo-4 calcium flux, at 10 µM; hits give high values
[25] = calcium flux inhibitors in TRPC4/5HT1a cells, confirmation, counter-screen for TRPC4 inhibitor project, cell-based, second counter screen, HEK293 TRPC4/5HT1a, Fluo-4 (AID 434978;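 active means primary screen active whose calcium signal fell more than 3 SD beyond the full-serotonin control mean in both duplicate plates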;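 further: serotonin given first at submaximal then at maximal dose after compound preincubation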); details: Fluo-4 calcium flux, at 10 µM, serotonin added to trigger calcium flux; hits give high values
[26] = system: TRPC4 (mouse), co-expressed with 5HT1a in HEK293; assay: calcium flux potentiators in TRPC4/5HT1a cells, confirmation, counter-screen for TRPC4 potentiator project, cell-based, second counter screen, HEK293 TRPC4/5HT1a, Fluo-4 (AID 434979;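 active means signal rise over 3 SD above mean of control wells given weak agonist, in both repeats and first screen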); details: Fluo-4 calcium flux, at 10 µM, serotonin added at its EC20 dose; hits give high values
[27] = calcium flux activation in mu-opioid HEK293 cells, confirmation, counter-screen for TRPC4 activator project, cell-based, HEK293 mu-opioid receptor line (AID 449723;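 active means hit in primary screen, with calcium signal over 5 SD above buffer well mean in both duplicates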;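 further: counter screen cells carry the mu-opioid receptor alone and lack TRPC4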); details: Fluo-4 calcium fluorescence, at 10 µM; hits give high values
[28] = calcium flux enhancement in mu-opioid HEK293 cells, confirmation, counter-screen for TRPC4 allosteric potentiator project, cell-based, HEK293 mu-opioid receptor line (AID 449724;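 active means calcium signal rise more than 3 SD above the low-dose agonist control mean, in both duplicate plates and the primary screen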); details: Fluo-4 calcium flux, at 10 µM, compound added before EC20 DAMGO stimulus; hits give high values

Structure (SMILES): CCc1ccc(NC(=O)C(=O)NNC(=O)c2cccs2)cc1
- outcome [1]: inactive
- FluxOR signal as % of negative control (100 = no effect) [2]: 310% (active)
- activity increase over 3SD of controls [3]: -16%
- activation over 3SD threshold [4]: 85.7% (active)
- potentiation, less the hit threshold [5]: 26.8% (active)
- activity over 3SD threshold [6]: -22.9%
- outcome [7]: inactive
- activation [8]: 360% (active)
- potentiation [9]: 159% (active)
- potentiation [10]: 421% (active)
- outcome [11]: inactive

Structure (SMILES): Oc1c(Cl)cc(Cl)cc1/C=N/c1ncn[nH]1
- outcome [1]: inactive
- outcome [2]: inactive
- activity increase over 3SD of controls [3]: -13.3%
- activation over 3SD threshold [4]: -9.2%
- potentiation, less the hit threshold [5]: 37.8% (active)
- activity over 3SD threshold [6]: -28.1%
- outcome [7]: inactive
- activation [8]: 232% (active)
- potentiation [9]: 41.5% (active)
- potentiation [10]: 156% (active)
- outcome [11]: inactive

Structure (SMILES): CCC1(C)Cc2c(sc3[nH]c(=S)n(Cc4ccccc4)c(=O)c23)CO1 (configuration not stated)
- outcome [1]: inactive
- FluxOR signal as % of negative control (100 = no effect) [2]: 527% (active)
- activity increase over 3SD of controls [3]: -13%
- activation over 3SD threshold [4]: -16.6%
- potentiation, less the hit threshold [5]: 66% (active)
- activity over 3SD threshold [6]: 10.5% (active)
- outcome [7]: inactive
- activation [8]: 294% (active)
- potentiation [9]: 190% (active)
- potentiation [10]: 388% (active)
- current potentiation [11]: 15.1% (active)

Structure (SMILES): COc1cc(Cl)c(S(=O)(=O)N2CCN(Cc3ccc4c(c3)OCO4)CC2)cc1Cl
- outcome [12]: inactive
- outcome [13]: inactive
- outcome [14]: inactive
- potentiation [15]: 10% (active)
- outcome [16]: inactive
- outcome [17]: inactive
- outcome [18]: inactive
- outcome [19]: inactive
- outcome [20]: inactive
- outcome [21]: inactive
- outcome [22]: inactive
- outcome [23]: inactive
- outcome [24]: inactive
- outcome [25]: inactive
- potentiation [26]: 16.8% (active)
- outcome [27]: inactive
- outcome [28]: inactive

Structure (SMILES): C=CCc1cc(Cl)ccc1OCCCn1ccnc1
- outcome [12]: inactive
- outcome [13]: inactive
- potentiation [14]: 9% (active)
- outcome [15]: inactive
- outcome [16]: inactive
- outcome [17]: inactive
- outcome [18]: inactive
- outcome [19]: inactive
- outcome [20]: inactive
- outcome [21]: inactive
- outcome [22]: inactive
- outcome [23]: inactive
- outcome [24]: inactive
- outcome [25]: inactive
- outcome [26]: inactive
- outcome [27]: inactive
- outcome [28]: inactive
